# From PubChem BioAssay AID1159580 (chemical genetic matrix, 2015)
# The campaign covered roughly 5,500 compounds. About 2,000 (36%) were called active. About 18% were inconclusive and are not listed. Some of the results follow. Values without a mark were called inactive. Cut-off read from the data, not from the text of the source: active = normalized growth mostly below about 0.91 (no sharp cut-off); inconclusive = no clear call, values can overlap the other calls; inactive = mostly above about 0.92.
# Experiment: chemical genetic growth profiling, strain panel (AID 1159580);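 note: tested at 20 µM; growth read once vehicle control cultures reached saturation at 30 °C; 1 = growth at the plate median or of vehicle wells; lower values mean less growth of the strain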
# Conditions: S. cerevisiae deletion strains, growth OD
# [1] = locus YDR150W, strain NUM1, active compounds read low
# [2] = locus YGR078C, strain PAC10, active compounds read low
# [3] = locus YJR075W, strain HOC1, active compounds read low
# [4] = locus YMR307W, strain GAS1, active compounds read low
# [5] = locus YNL322C, strain KRE1, active compounds read low
smiles,measurement,setting,value
COc1cc(CNC(=O)CCCCCCC(C)C)ccc1O,normalized growth,"locus YAL013W, strain DEP1, active compounds read low",0.944
same,normalized growth,"locus YAL040C, strain CLN3, active compounds read low",0.986
same,normalized growth,"locus YCL061C, strain MRC1 (second series), active compounds read low",0.993
same,normalized growth,[1],1
same,normalized growth,"locus YDR363W, strain ESC2, active compounds read low",0.974
same,normalized growth,"locus YER002W, strain NOP16, active compounds read low",1
same,normalized growth,[2],0.999
same,normalized growth,[3],0.988
same,normalized growth,[4],0.973
same,normalized growth,"locus YNL175C, strain NOP13, active compounds read low",1.01
same,normalized growth,"locus YNL197C, strain WHI3, active compounds read low",0.981
same,normalized growth,"locus YNL224C, strain SQS1, active compounds read low",0.981
same,normalized growth,[5],0.983
same,normalized growth,"locus YOR083W, strain WHI5 (second series), active compounds read low",0.981
CCC[C@H]1CC2=C(C[C@@H](CC)CC3=C1C(=O)OC3=O)C(=O)OC2=O,normalized growth,"locus YBR021W, strain FUR4, active compounds read low",1
same,normalized growth,"locus YBR229C, strain ROT2, active compounds read low",1.01
same,normalized growth,"locus YCL029C, strain bik1, active compounds read low",1.02
same,normalized growth,"locus YDL035C, strain GPR1, active compounds read low",1.03
same,normalized growth,"locus YDL074C, strain BRE1, active compounds read low",1.02
same,normalized growth,"locus YDL101C, strain DUN1, active compounds read low",1.02
same,normalized growth,"locus YDL134C, strain PPH21, active compounds read low",1.01
same,normalized growth,"locus YDL185W, strain tfp1, active compounds read low",1.01
same,normalized growth,"locus YDL192W, strain arf1, active compounds read low",1.02
same,normalized growth,"locus YDR101C, strain arx1, active compounds read low",1.03
same,normalized growth,[1],1.01
same,normalized growth,"locus YDR162C, strain NBP2, active compounds read low",1.01
same,normalized growth,"locus YDR318W, strain mcm21, active compounds read low",0.998
same,normalized growth,"locus YDR388W, active compounds read low",1.02
same,normalized growth,"locus YDR502C, strain sam2, active compounds read low",1.01
same,normalized growth,"locus YEL061C, strain CIN8, active compounds read low",1.01
same,normalized growth,"locus YER110C, active compounds read low",1.02
same,normalized growth,"locus YER155C, strain BEM2, active compounds read low",1.01
same,normalized growth,"locus YER167W, strain BCK2, active compounds read low",1.01
same,normalized growth,"locus YGL078C, strain dbp3, active compounds read low",0.65 (active)
same,normalized growth,"locus YGL086W, strain mad1, active compounds read low",1.05
same,normalized growth,"locus YGL248W, strain PDE1, active compounds read low",1
same,normalized growth,[2],1.01
same,normalized growth,"locus YGR135W, strain pre9, active compounds read low",1
same,normalized growth,"locus YGR252W, strain gcn5, active compounds read low",0.969
same,normalized growth,"locus YHR030C, strain SLT2, active compounds read low",1.01
same,normalized growth,"locus YHR079C, strain IRE1 (second series), active compounds read low",1.02
same,normalized growth,"locus YHR094C, strain hxt1, active compounds read low",1.01
same,normalized growth,"locus YHR129C, strain ARP1, active compounds read low",1.02
same,normalized growth,"locus YHR200W, strain rpn10, active compounds read low",1
same,normalized growth,"locus YIL066C, strain RNR3, active compounds read low",1.02
same,normalized growth,"locus YIL073C, strain SPO22, active compounds read low",1.07
same,normalized growth,"locus YIL125W, strain kgd1, active compounds read low",0.875 (active)
same,normalized growth,"locus YIR030C, strain dcg1, active compounds read low",1.01
same,normalized growth,"locus YJL095W, strain BCK1, active compounds read low",1.01
same,normalized growth,"locus YJL134W, strain LCB3, active compounds read low",1.01
same,normalized growth,"locus YJL168C, strain set2, active compounds read low",1.01
same,normalized growth,"locus YJL187C, strain SWE1 (second series), active compounds read low",1.02
same,normalized growth,"locus YJR043C, strain POL32, active compounds read low",1.01
same,normalized growth,[3],1.01
same,normalized growth,"locus YKL009W, strain mrt4, active compounds read low",0.663 (active)
same,normalized growth,"locus YKL068W, active compounds read low",0.979
same,normalized growth,"locus YKL085W, strain MDH1 (second series), active compounds read low",0.932
same,normalized growth,"locus YKL085W, strain MDH1, active compounds read low",0.932
same,normalized growth,"locus YKL190W, strain CNB1, active compounds read low",1.01
same,normalized growth,"locus YKR001C, strain vps1, active compounds read low",1.02
same,normalized growth,"locus YLR039C, strain RIC1, active compounds read low",1.04
same,normalized growth,"locus YLR058C, strain SHM2, active compounds read low",1.01
same,normalized growth,"locus YLR102C, strain apc9, active compounds read low",1.02
same,normalized growth,"locus YLR262C, strain YPT6, active compounds read low",1.02
same,normalized growth,"locus YLR268W, strain sec22, active compounds read low",1.04
same,normalized growth,"locus YLR330W, strain CHS5, active compounds read low",1.01
same,normalized growth,"locus YLR342W, strain FKS1 (second series), active compounds read low",1.03
same,normalized growth,"locus YLR371W, strain rom2, active compounds read low",1.03
same,normalized growth,"locus YLR418C, strain cdc73, active compounds read low",0.991
same,normalized growth,"locus YML016C, strain PPZ1, active compounds read low",1
same,normalized growth,"locus YML032C, strain rad52, active compounds read low",0.999
same,normalized growth,"locus YML124C, strain tub3, active compounds read low",1.01
same,normalized growth,"locus YMR078C, strain ctf18, active compounds read low",1.01
same,normalized growth,"locus YMR223W, strain ubp8, active compounds read low",0.987
same,normalized growth,[4],0.947
same,normalized growth,"locus YNL067W, strain RPL9B, active compounds read low",1.01
same,normalized growth,"locus YNL153C, strain GIM3, active compounds read low",1.02
same,normalized growth,"locus YNL233W, strain BNI4, active compounds read low",0.999
same,normalized growth,"locus YNL250W, strain rad50, active compounds read low",0.814 (active)
same,normalized growth,"locus YNL271C, strain bni1, active compounds read low",0.845 (active)
same,normalized growth,"locus YNL298W, strain CLA4, active compounds read low",0.818 (active)
same,normalized growth,"locus YNL307C, strain MCK1, active compounds read low",1.02
same,normalized growth,[5],1.01
same,normalized growth,"locus YNR052C, strain pop2, active compounds read low",0.998
same,normalized growth,"locus YOL006C, strain TOP1, active compounds read low",1.08
same,normalized growth,"locus YOL012C, strain htz1",0.773
same,normalized growth,"locus YOL147C, strain pex11, active compounds read low",1.01
same,normalized growth,"locus YOR061W, strain CKA2, active compounds read low",1.01
same,normalized growth,"locus YOR069W, strain VPS5, active compounds read low",1.02
same,normalized growth,"locus YOR136W, strain idh2, active compounds read low",1.04
same,normalized growth,"locus YOR144C, strain elg1, active compounds read low",1.01
same,normalized growth,"locus YOR184W, strain ser1, active compounds read low",1.02
same,normalized growth,"locus YOR316C, strain cot1, active compounds read low",1.02
same,normalized growth,"locus YPL241C, strain CIN2, active compounds read low",1.01
same,normalized growth,"locus YPR119W, strain clb2, active compounds read low",1.02
same,normalized growth,"locus YPR141C, strain kar3, active compounds read low",0.896 (active)
same,normalized growth,"locus YPR163C, strain tif3, active compounds read low",1.01
same,normalized growth,"locus YPR167C, strain met16, active compounds read low",0.998
same,normalized growth,"strain wtn01, active compounds read low",1.06
